Hits are enriched below; roughly 9.5% of the tested compounds scored in any of these assays.
Tau fibril FP = inhibitors of human tau fibril formation; AID 1468; 280,000 compounds, 0.39% hits; Potency, µM (titrated, usually from 57.7 µM), inactives show at the highest dose activity, negative = inhibition, hits mostly inhibitors; K18 P301L tau heparin fibrillization, Alexa594 FP, 6 h; also: nearly all actives have a fitted effect of over 55% in size
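K18 P301L tau (15 uM unlabeled/0.24 uM Alexa 594-labeled, final) + compound + heparin 20 uM final; 100 mM NaOAc pH 7; 6 hr 37 C; ThT 30 uM final added, 1 hr RT; FP ex 555/em 632 nm.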
Tau fibril ThT = tau fibrillization inhibition (ThT binding); recombinant tau K18 P301L, heparin-induced fibrillization, ThT fluorescence; Potency, µM (series often up to 57.4 µM), for the others: at the top dose activity, negative = inhibition, hits mostly inhibitors; 270,000 compounds, 2.1% hits; also: nearly all actives have a fitted effect of over 55% in size
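Recombinant human tau K18 fragment […] carrying P301L, 15 uM unlabeled plus 0.24 uM Alexa 594-labeled, was fibrillized with 20 uM heparin in 100 mM sodium acetate pH 7 for 6 hr at 37 C; 30 uM ThT fluorescence read after 1 hr.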
ALDH1A1 block = ALDH1A1 (human) enzyme inhibition; P00352; Purified ALDH1A1, NADH fluorescence, propionaldehyde substrate; Potency, µM (titrated, usually from 75.3 µM), for the others: at the highest dose activity, negative = inhibition, usual class: inhibitors; 220,000 compounds, 7.3% hits; active = well fitted inhibition curve with a large enough effect, not every such curve was filed as active; inconclusive = small, poorly fitted or top-dose-only effect, or another doubt; inactive = no such curve, though single readings can be large or run the other way;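 also: plate controls were no enzyme wells and a reference inhibitor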
Target sequence (P00352 whole entry, looked up): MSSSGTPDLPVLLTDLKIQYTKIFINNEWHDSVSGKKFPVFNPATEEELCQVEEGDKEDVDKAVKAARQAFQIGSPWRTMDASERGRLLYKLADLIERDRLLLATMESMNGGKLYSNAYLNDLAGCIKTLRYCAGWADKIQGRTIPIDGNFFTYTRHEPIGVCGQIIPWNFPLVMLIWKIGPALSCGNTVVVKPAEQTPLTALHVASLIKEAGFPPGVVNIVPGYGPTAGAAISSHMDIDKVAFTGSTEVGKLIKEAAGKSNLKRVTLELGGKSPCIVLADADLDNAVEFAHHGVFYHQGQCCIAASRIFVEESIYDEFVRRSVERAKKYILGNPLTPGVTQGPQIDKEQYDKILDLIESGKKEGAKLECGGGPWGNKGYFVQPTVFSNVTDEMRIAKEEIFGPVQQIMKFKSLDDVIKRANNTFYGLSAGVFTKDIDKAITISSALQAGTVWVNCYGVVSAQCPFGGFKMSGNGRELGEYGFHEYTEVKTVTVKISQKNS
HPGD block = HPGD (human) dehydrogenase inhibition | purified HPGD, NADH fluorescence kinetic, PGE2 substrate | Potency, µM, for inactives: at the highest dose activity change, negative = inhibition, actives largely listed as inhibitors | 150,000 compounds, 4.3% hits; active = well fitted inhibition curve with a large enough effect, not every such curve was filed as active; inconclusive = small, poorly fitted or top-dose-only effect, or another doubt; inactive = no such curve, though single readings can be large or run the other way
Target sequence (P15428 whole entry, looked up): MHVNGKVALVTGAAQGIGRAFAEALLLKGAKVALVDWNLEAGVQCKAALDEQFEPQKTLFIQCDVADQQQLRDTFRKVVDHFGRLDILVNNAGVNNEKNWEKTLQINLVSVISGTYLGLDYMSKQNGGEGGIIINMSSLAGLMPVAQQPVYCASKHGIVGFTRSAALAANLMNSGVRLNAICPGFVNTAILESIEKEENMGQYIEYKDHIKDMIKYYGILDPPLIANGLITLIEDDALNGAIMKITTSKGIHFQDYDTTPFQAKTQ
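20 nM HPGD preincubated 15 min at room temperature with compound in 50 mM Tris-HCl pH 8, 0.01% Tween 20. Started with 1 mM NAD+ and 30 uM prostaglandin E2; NADH fluorescence (360/450 nm) read 5 times over 30-s intervals, last minus first.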
Tau fluor counter = counter-screen for tau fibril formation inhibitors. Potency, µM (doses to about 57.7 µM), inactives show at the highest dose activity change, negative = decrease. 280,000 compounds, 0.93% hits. tau K18 P301L Alexa594 fluorescence, heparin fibrillization; also: nearly all actives have a fitted effect of over 55% in size
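Human tau K18 P301L (15 uM unlabeled, 0.24 uM Alexa 594-labeled) in 100 mM sodium acetate pH 7 with 20 uM heparin, 6 hr at 37 C. ThT 30 uM added, 1 hr ambient; Alexa 594 FP and total fluorescence read at 555/632 nm.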
NPSR antagonist = antagonists of human neuropeptide S receptor cAMP signaling | Q6W5P4 | CHO-NPSR cells, cAMP TR-FRET, antagonist mode | Potency, µM (highest dose often 38.3 µM), for the others: at the top dose activity change, negative = inhibition, usual class: inhibitors | 220,000 compounds, 1% hits; also: nearly all actives have a fitted effect of over 50% in size
Numbers without * were called inactive; u = inconclusive; x = no result given; ! = a repeat was not active; [ ] = dose if it differs, or a comment. Unless noted, calls follow the shape of the dose curve; as a rule, active = well fitted curve in the direction sought with a large enough effect; inconclusive = small, poorly fitted or top-dose-only effect, or another doubt; inactive = no such curve, though single readings can be large; an effect the other way counts as inactive or inconclusive. Unless noted, % is scaled to controls: 0 for no effect and ±100 for the full control effect; potency is read from the fitted curve at half-maximal effect.

SMILES	Tau fibril FP	Tau fibril ThT	ALDH1A1 block	HPGD block	Tau fluor counter	NPSR antagonist
CCc1ccccc1-n1nnc(-c2nsc(NC(=O)c3ccc(C)c(C)c3)n2)c1C	u	5.5%	x	x	-10.8%	x
O=C(CCn1c(=O)c2ccccc2n(Cc2cc(=O)n3ccccc3n2)c1=O)NCc1ccco1	-3.1%	2.5%	u	u	-1.3%	12.5%
O=C(CCN1C(=O)C2CCCCC2C1=O)Nc1nc(-c2ccc(F)c(F)c2)cs1 (stereo unspecified)	-12.2%	1.8%	u	x	-18.4%	-4.9%
COc1cc(CN2CCN(Cc3ccc([N+](=O)[O-])cc3)CC2)c([N+](=O)[O-])cc1OC	1.2%	-12.6%	35.5µM*	x	-14.8%	4.1%
CCOC(=O)c1c(-c2ccco2)csc1N	5.2%	-15.3%	20µM*	-27.9%	-6.6%	-6.9%[46.1 µM]
Cc1ccc2nc(SCC(=O)NCc3ccco3)[nH]c2c1	3.3%	-11.5%	9.5%	-14.2%	-7.5%	-3.5%[46.1 µM]
COc1ccc(C2C3=C(CC(C)(C)CC3=O)OC(N)=C2[N+](=O)[O-])cc1 (stereo unspecified)	9.4%	-9.9%	18.9µM*	-12.5%	4.1%	2.7%
CN=C(Nc1cc(Cl)ccc1Cl)SC1CC(=O)N(c2ccc(C(=O)OC)cc2)C1=O (stereo unspecified)	28.2µM*	6.8%	0.0%	-10.3%	u	u
CN1CC2([N+](=O)[O-])CC=C(OCCO)C([N+](=O)[O-])(C1)C2 (stereo unspecified)	1.2%	1.1%	3.2%	-10.5%	3.4%	9.1%
O=C(CCn1c(=S)[nH]c2ccccc2c1=O)NCC1CCCO1 (stereo unspecified)	u	5.5%	u	28.2µM*	-6.2%	-15.1%[46.1 µM]
COc1ccc(-c2nc(C3CCCCC3)no2)cc1OC	-5.6%	-17.7%	22.4µM*	u	-22.5%	-18.4%[46.1 µM]
CC1(C)CC(=O)C2=C(C1)N(c1ccccc1C#N)C(N)=C(C#N)C2c1cccs1 (stereo unspecified)	4.3%	u	-3.1%	-4.7%	u	-20.9%[46.1 µM]
CCOc1ccc(NC(=O)Nc2ccc3snnc3c2)cc1	u	-6.5%	x	x	5.01µM*[quencher]	x
O=C(NC1CCCc2ccccc21)C1CCN(S(=O)(=O)c2cccc3nonc23)CC1 (stereo unspecified)	-1.6%	-9.3%	31.6µM*	-2.0%	-13.0%	-11.4%[46.1 µM]
COc1ccccc1N1C(=O)C2C(c3ccccc3F)NN(C(=O)c3ccc(C)cc3)C2C1=O (stereo unspecified)	8.6%	4.2%	8.5%	u	-1.3%	1.1%
O=C(NC1CCCCCCC1)C1CCC(CNc2c(N3CCCC3)c(=O)c2=O)CC1 (stereo unspecified)	8.5%	1.7%	u	3.98µM*	2.9%	8.7%
O=C(c1ccc(Cl)c(S(=O)(=O)N2CCCC2)c1)N1CCN(c2ccccn2)CC1	0.4%	-11.1%	-7.5%	-3.5%	-11.0%	4.0%[46.1 µM]
O=C(CSc1ccccc1)Nc1ccc(N2CCOCC2)cc1	-1.8%	u	u	-7.8%	-29.4%	-2.3%[46.1 µM]
O=C1CCN(N=Nc2cccc(Cl)c2)N1	-7.0%	u	20µM*	u	-20.7%	2.8%[46.1 µM]
CO/N=C/CC(=O)c1cnc(-c2ccc(Cl)cc2)s1	4.7%	u	3.16µM*	x	-19.8%	-5.7%
COC(=O)COc1ccc(S(=O)(=O)N2CCN(c3ccc(OC)cc3)CC2)cc1	-10.3%	-8.0%	-8.5%	x	-12.9%	0.3%
Cc1ccc2sc(NNC(=O)c3cc(-c4cccs4)nc4ccccc34)nc2c1C	9.4%	u	u	-19.6%	u	2.5%
CC1=C(CO)C(=O)OC([C@@H](C)C2CC[C@H]3C4C[C@H]5O[C@]56[C@@H](O)C=CC(=O)[C@]6(C)C4CC[C@]23C)C1 (stereo partly specified)	-4.4%	u	x	x	8.3%	5.01µM*
Cc1c(-c2nc(-c3ccc4c(c3)OCO4)no2)nnn1-c1ccc(C(C)C)cc1	-6.5%	-15.8%	x	x	-5.5%	x
COc1cccc(C2c3c(oc4cc(C)c(C)cc4c3=O)C(=O)N2CCCN(C)C)c1 (stereo unspecified)	-3.7%	-13.9%	28.2µM*	-10.9%	-3.3%	6.6%[46.1 µM]
SMILES	Tau fibril FP	Tau fibril ThT	ALDH1A1 block	HPGD block	Tau fluor counter	NPSR antagonist
O=C(Nc1cccnc1)c1ccccc1-c1nc(-c2ccccc2F)no1	-6.4%	-1.6%	11.2µM*	0.9%	-14.0%	-4.1%[46.1 µM]
Cc1ccc(NC(=O)C2C(c3ccccc3)C2(Cl)Cl)c(C)c1 (stereo unspecified)	0.7%	-23.2%	5.0%	28.2µM*	-24.5%	-11.0%[46.1 µM]
CC1CCC(C(C)C)C(OC(=O)C2=C3c4ccccc4S(=O)(=O)N3CC2)C1 (stereo unspecified)	-5.0%	-9.0%	u	u	-6.7%	10µM*
Cc1ccc(OCCSc2nc3ccccc3n2CCC(=O)O)cc1C	5.7%	-8.5%	x	x	-3.5%	x
CCCCCC(=O)NC(=S)Nc1cccc(C(C)=O)c1	-2.2%	6.0%	u	14.1µM*	1.9%	-0.9%
S=C(Nc1cccnc1)Nc1cccc2cnccc12	u	12.6µM*	12.6µM*	x	-19.4%	11.1%
COc1cccc(C2C(C(=O)/C=C/c3ccco3)=C(O)C(=O)N2CCN2CCOCC2)c1 (stereo unspecified)	-4.4%	u	-2.1%	x	-6.8%	-15.9%
CCSc1nc2c(c(=O)n1CC)SC(C)C2 (stereo unspecified)	3.0%	-13.4%	-8.3%	-11.3%	-8.8%	-8.1%[46.1 µM]
Nc1nc(N)c(N=Nc2ccc(C(=O)O)c(O)c2)c(N)n1	x	x	-7.2%[13.5 µM]	u	x	x
CCOCCCNC(=O)C(c1ccccc1)N(Cc1cccs1)C(=O)c1ccccc1O (stereo unspecified)	6.6%	-4.9%	-11.8%	x	-5.3%	-11.9%
O=C(Cn1ncc(Cl)c(Cl)c1=O)c1ccc(Cl)cc1	-4.2%	u	8.91µM*	-7.6%	-7.4%	-20.8%[46.1 µM]
CC(C)(C)n1nnnc1C(c1cccnc1)N1CCN(C(=O)c2ccco2)CC1 (stereo unspecified)	5.2%	4.6%	-5.3%	-8.1%	-2.7%	u
CCN1CCCc2cc(CN(CCN3CCOCC3)C(=S)Nc3ccc(C)cc3)ccc21	10.4%	u	6.31µM*	x	-28.2%	-46.1%
CC1CCC(C(C)C)[C@H](OC(=O)c2ccccc2)C1 (stereo partly specified)	-6.2%	1.3%	-11.3%	-5.8%	-0.6%	x
C=CCN(CC=C)C(=S)Nc1ccc2nsnc2c1	u	u	11.2µM*	x	-15.9%	-17.0%
Fc1ccc(-c2cc(-c3cccs3)cc(-c3ccccc3)n2)cc1	u	-12.0%	x	x	-26.1%	24.2%
COCC(=O)N1CCC2(CC1)CN(C(c1ccccc1)c1ccccc1)C2	x	x	2.3%	-2.9%	x	x
Cc1cccc(N=Nc2c(C)nn(-c3ccccc3)c2N)c1C	7.6%	7.08µM*	-10.0%	15.8µM*	u	-34.0%
Cc1cc(/C=C(/C#N)c2nc3ccccc3[nH]2)c(C)n1-c1cccc([N+](=O)[O-])c1	10.6%	u	u	-25.4%	u	14.2%[46.1 µM]
O=C(CO/N=C/c1ccccc1OC(F)F)NCc1cccs1	6.0%	-3.0%	8.1%	15.8µM*	-5.3%	2.2%
O=C1C=CC(=O)c2c(O)c(Cl)c(Cl)c(O)c21	6.0%	u	1.26µM*	u	3.3%	x
Nc1[nH]c(=S)[nH]c(=O)c1-c1ccccc1	-5.7%	2.1%	u	25.1µM*	10.4%	-0.1%[46.1 µM]

Compound activity from PubChem BioAssay.
